This passage reports Potency results from PubChem BioAssay (Tox21).

Where “and” joins values, the source holds several entries; their conditions need not be identical. Identical values can stand only once. Inconclusive results are not listed. Entries that show only a call come without a potency. Calls of active or inactive are those of the source. The call rests on the fitted dose curve; in most records, active means well fitted cell-killing curve with a large enough effect in the repeat runs; inconclusive means weak or mixed curves, or effect the other way; inactive means no such curve, though single readings can be large or run the other way.
Potency means the concentration at half of the fitted maximal effect.

A short description of this test: qHTS assay to identify small molecule antagonists of the sonic hedgehog signaling (Shh) pathway - cell viability counter screen (AID 1259367). Further: nearly all actives have a fitted effect of over 55% in size. The note with it: NIH/3T3 Gli1-Luc viability, CellTiter-Fluor, 24 h; series mostly up to 92.4 µM. The source says:
National Center for Advancing Translational Sciences [NCATS]
NIH Chemical Genomics Center [NCGC]
U.S. Environmental Protection Agency [EPA]
National Institutes of Environmental Health Sciences [NIEHS]
National Toxicology Program [NTP]
U.S. Food and Drug Administration [FDA]
The sonic hedgehog (Shh) pathway is essential for normal embryonic development. Dysregulation of the Shh pathway can cause severe developmental defects in organs. Therefore chemicals that interfere with the pathway are potential developmental toxicants. A cell line designated 3T3Gli1-Luc (DMB/OARSA/CFSAN/FDA, Laurel, MD), a NIH/3T3 derived clone containing stably integrated Gli1-Luc reporter is used to detect chemical interference of the Shh pathway, by changes in the expression of the firefly Luc gene under the control of the Gli1 transcriptional response element. This cell line was used to screen Tox21 libraries for identifying and prioritizing the potential developmental toxicants that interfere Shh pathway. Conditioned medium-stimulated mode was used to screen for chemicals inhibiting Shh signaling. The cytotoxicity of the compounds was tested in parallel by measuring the cell viability using CellTiter-Fluor assay system (Promega, Madison, WI) in the same wells.
Tox21 Assay Protocol Summary:
3T3 Gli1-Luc cells were dispensed at 2,000 per well in 5uL of culture medium into white solid bottom 1536-well plates (Greiner Bio-One, Monroe, NC) using a Multidrop Combi (Thermo Scientific, Waltham, MA) dispenser. The assay plates were incubated at 37 C and 5% CO2 for 4hr, and then 23nL of compounds dissolved in DMSO and positive control were transferred using a Pintool station (Wako, San Diego, CA). The compound transfer was followed by the addition of 1ul conditioned medium or assay buffer using two separate tips of Flying Reagent Dispenser (FRD, Aurora Discovery, San Diego, CA). The assay plates were incubated at 37C and 5% CO2 for 24hr. For viability read, after 23hr of compound treatment, 1uL of CellTiter-Fluor reagent (Promega Corporation, Madison, WI) was added to each well of the assay plates using Flying Reagent Dispenser (FRD, Aurora Discovery, San Diego, CA) and incubated the assay plates at 37C for 1hr. The fluorescence signal was quantified using a ViewLux plate reader (Perkin Elmer, Shelton, CT).
In general terms: Quantitative high-throughput screening tests each substance at several concentrations.
Turning to `C[N+](C)(C)CCO`, the Potency result was “inactive”. Turning to `Nc1cc(Cl)c(N)c(Cl)c1`, the Potency result was “inactive”. Next, `Brc1nc2ccccc2s1`: “inactive”; `O=C(O)COCCN1CCN(C(c2ccccc2)c2ccc(Cl)cc2)CC1` (stereo not given): “inactive”. As to `C1COCCN1`, the Potency result was “inactive”.

`Cc1ccc(N)c([N+](=O)[O-])c1`: the Potency result was “inactive”. Regarding `c1ccc2ncccc2c1`, the Potency result is “inactive”. Next, `C=C[C@H]1CN2CC[C@H]1C[C@H]2[C@H](O)c1ccnc2ccc(OC)cc12`: “inactive”; `Cc1cccc(Nc2ccccc2C(=O)O)c1C`: “inactive”. Next, `C[C@]12CC[C@@H]3c4ccc(O)cc4CC[C@H]3[C@@H]1CC[C@@H]2O`: “inactive”; `CC1(C)OC(=O)NC1=O`: “inactive”. Next, `O=S1(=O)CCCO1`: “inactive”; `C[C@]12CC[C@@H]3c4ccc(O)cc4CC[C@H]3[C@@H]1CC[C@H]2O`: “inactive”. In the case of `Oc1c(Cl)ccc(Cl)c1Cl`, the Potency result was “inactive”.

Turning to `C=C[C@@]1(C)CC(=O)[C@]2(O)[C@@]3(C)[C@@H](O)CCC(C)(C)[C@@H]3[C@H](O)[C@H](OC(C)=O)[C@@]2(C)O1`, the Potency entry was “inactive”.

Take `CC1(C)NC(=O)N(c2ccc([N+](=O)[O-])c(C(F)(F)F)c2)C1=O`: the Potency entry was “inactive”. As for `CN(C)CCCN1c2ccccc2Sc2ccc(Cl)cc21`, the Potency is 61.1 µM (active). Turning to `O=[Se](O)O`, the Potency entry was “inactive”. Next, `CC(=O)[C@H]1CC[C@H]2[C@@H]3CC=C4C[C@@H](O)CC[C@]4(C)[C@H]3CC[C@]12C`: “inactive”; `Cc1ccc(S(=O)(=O)O)cc1C`: “inactive”. For `c1ccc2c(c1)ccc1cc3c(ccc4ccccc43)cc12`, the Potency result is “inactive”.

Regarding `Cc1ccc(C)c(O)c1`, the Potency entry was “inactive”.

As for `C=CN1CCCC1=O`, the Potency result is “inactive”. As for `C=C1C[C@H]2[C@@H]3C=C(C)C4=CC(=O)CC[C@]4(C)[C@H]3CC[C@]2(C)[C@@]1(OC(C)=O)C(C)=O`, the Potency entry is “inactive”. In the case of `ClC/C=C/CCl`, the Potency result is “inactive”. In the case of `CC(=O)O[C@]1(C(C)=O)CC[C@H]2[C@@H]3C=C(Cl)C4=CC(=O)CC[C@]4(C)[C@H]3CC[C@@]21C`, the Potency entry is “inactive”. Next, `COc1ccc(C(=O)c2ccccc2O)c(O)c1`: “inactive”; `CCc1cccc2c3c([nH]c12)C(CC)(CC(=O)O)OCC3` (stereo not given): “inactive”; `CC(=O)[C@@]1(O)CC[C@H]2[C@@H]3C[C@H](C)C4=CC(=O)C=C[C@]4(C)[C@@]3(F)[C@@H](O)C[C@@]21C`: “inactive”. Next, `C=CCNCC=C`: “inactive”; `C1CN(SSN2CCOCC2)CCO1`: 48.1 µM (active) and 61.1 µM (active).

As to `COC(=O)CC(=O)OC`, the Potency result is “inactive”.

On to `CC(=O)O[C@]1(C(C)=O)CC[C@H]2[C@@H]3C=C(C)C4=CC(=O)CC[C@]4(C)[C@H]3CC[C@@]21C`, for which the Potency result is “inactive”. Next, `O=C(O)c1ccc(O)cc1`: “inactive”.

In the case of `c1ccc2c(c1)ccc1ncccc12`, the Potency result was “inactive”.

As to `Nc1ccc2c(c1)C(=O)c1ccccc1C2=O`, the Potency entry is “inactive”.

Turning to `CC1=CC(C)(C)Nc2ccccc21`, the Potency result was “inactive”. Next, `NC[C@H](O)c1ccc(O)c(O)c1`: “inactive”; `NCCOCCO`: “inactive”; `O=C(CCCN1CCC(O)(c2ccc(Cl)cc2)CC1)c1ccc(F)cc1`: “inactive”.
